# Measured values from PubChem BioAssay.
# A number with no mark means an inactive call. How the calls were made is not given here.
# Molecular target: Pantothenate synthetase (Mycobacterium tuberculosis (strain ATCC 25618 / H37Rv)) (UniProt P9WIL5)
# Experiment: Coupled enzyme confirmation of inhibitors against recombinant Mtb PanC (AID 375);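 further: 0% = full reaction with vehicle and 100% = no enzyme background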
# Details: coupled enzyme assay; at 10 µM, hits give high values
# Sequence of Pantothenate synthetase (Mycobacterium tuberculosis (strain ATCC 25618 / H37Rv)) (P9WIL5 whole entry, looked up): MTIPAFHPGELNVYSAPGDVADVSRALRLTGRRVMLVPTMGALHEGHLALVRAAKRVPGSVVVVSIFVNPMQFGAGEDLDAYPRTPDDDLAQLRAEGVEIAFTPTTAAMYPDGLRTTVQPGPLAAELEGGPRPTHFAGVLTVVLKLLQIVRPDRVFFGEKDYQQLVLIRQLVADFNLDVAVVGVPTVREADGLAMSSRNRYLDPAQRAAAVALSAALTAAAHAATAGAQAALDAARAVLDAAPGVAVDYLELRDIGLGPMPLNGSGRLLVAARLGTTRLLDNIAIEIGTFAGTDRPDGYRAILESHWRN
row,SMILES,inhibition [%]
1,COC(=O)c1cccc(NC(=O)Cc2coc3cc(OC)ccc23)c1,0
2,c1ccc(-c2cn3c4c(sc3n2)CCCC4)cc1,3
3,COCCCn1c(SCC(=O)Nc2cccc(C)n2)nnc1-c1ccco1,0
4,COC(=O)CN(c1ccc(OC)cc1)S(=O)(=O)c1ccc(OC)c(OC)c1,0
5,Cc1nnc(SCC(=O)NCc2ccccc2)s1,0
6,Cc1cc(C)c(C)c(S(=O)(=O)Nc2ccc(O)cc2)c1C,10
7,CC(=O)N1CCN(c2ccc(NC(=O)c3ccc(C(C)(C)C)cc3)cc2)CC1,0
8,COc1ccc(C2c3c(oc4ccccc4c3=O)C(=O)N2c2ccc(C)cn2)cc1OC (stereo not given),0
9,CCOC(=O)c1ccccc1NC1CC(=O)N(c2ccccc2C)C1=O (stereo not given),0
10,Cc1occc1C(=O)Nc1ccc(S(=O)(=O)N2CCN(C)CC2)cc1,0
11,CCNc1nc(N2CCOCC2)nc(N(c2ccccc2)c2ccccc2)n1,0
12,CCCOc1ccc(C2C(C(=O)OC)=CN(CCOC)C=C2C(=O)OC)cc1,1
13,CN(C)S(=O)(=O)n1cnc(-c2ccccc2)c1-c1ccccc1,4
14,COc1ccc(-n2c(COc3cccc(C)c3)nnc2SCC(=O)NCc2ccco2)cc1,5
15,COc1ccc(S(=O)(=O)n2nc(OC(=O)c3ccc(C)cc3)cc2N)cc1,5
16,COc1ccccc1C1/C(=C(\O)c2c(C)nc3c(C)cccn23)C(=O)C(=O)N1CCCN(C)C (stereo not given),0
17,O=C(CSc1nnc(-c2ccco2)c(-c2ccco2)n1)Nc1ccccc1,2
18,CCOC(=O)/C(C#N)=C(/C)c1ccc(OC)cc1,0
19,Cc1[nH]nc2c1C1(C(=O)N(Cc3ccc(Cl)cc3)c3ccccc31)C(C#N)=C(N)O2 (stereo not given),0
20,CC1CCCN(C(=O)c2cc(F)c(F)cc2Cl)C1 (stereo not given),0

row,SMILES,inhibition [%]
1,CCc1ccc(NS(=O)(=O)c2cccs2)cc1,0
2,Cc1nc(-c2cccc(N)c2)cs1,0
3,COc1ccc(OC)c(S(=O)(=O)NCCO)c1,1
4,NC(=O)SCC(=O)Nc1cccc(Cl)c1,1
5,CCCC(=O)Nc1ccc(OCC(O)CNC(C)C)c(C(C)=O)c1 (stereo not given),0
6,O=C(CCN1C(=O)C2C3C=CC(C3)C2C1=O)N1CCN(c2ccccc2Cl)CC1 (stereo not given),3
7,O=C(CS(=O)CC(=O)Nc1cccc2c1CCCC2)Nc1ccc(F)cc1 (stereo not given),0
8,O=C(CN(CCc1ccccc1)C(=O)CN1C(=O)COc2ccccc21)NCc1ccco1,10
9,O=C(CCn1c(=O)sc2ccccc21)Nc1nccs1,0
10,COc1ccc(CC(NC(C)=O)C(=O)NC2CCN(C(=O)Nc3ccc(C#N)cc3)CC2)cc1OC (stereo not given),10
11,C[C@@H]1CCC[C@H](C)N1NC(=O)c1ccc(Cl)c(S(N)(=O)=O)c1,0
12,CN1CCN(Cc2nc3c(c(=O)[nH]c(=O)n3C)n2CCc2ccccc2)CC1,0
13,CC(COc1ccccc1)NC(C)C(O)c1ccc(O)cc1 (stereo not given),0
14,N=c1c(C(=O)NCc2ccc(F)cc2)cc2c(=O)n3ccccc3nc2n1CCCN1CCOCC1,0
15,CC(C)(C)c1ccc2c(c1)OCC(C(=O)O)O2 (stereo not given),4
16,CCCCCn1c(=O)[nH]c2cc(C(=O)NCCCN3CCCCC3)ccc2c1=O,3
17,COc1ccc(CC(=O)Nc2c3c(nn2-c2cccc(Cl)c2)CS(=O)(=O)C3)cc1,0
18,COc1ccccc1N1CCN(C(=O)c2cc(C3CC3)on2)CC1,3
19,COc1ccc(S(=O)(=O)N2CCSC2c2ccccc2)cc1 (stereo not given),1
20,COc1ccc(-n2nc3cc(C)c(N)c(Br)c3n2)cc1,0
